From PubChem
The sample as a whole holds a higher share of hits than the screen did.
Tg IFNy HTS: T. gondii growth inhibition with IFN-gamma, primary screen, cell-based; Toxoplasma gondii growth in IFN-gamma-treated host cells; hits give low values; activity change, negative = inhibition, % (concentration not given with the values); 69,000 compounds, 3.8% hits; AID 1259416, 2018; in the data active = activity change below about -70%, passing the limit was not always enough;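 note: host cells are HeLa cells infected with Toxoplasma gondii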
Active calls of the source: *; i = inactive; ! = not confirmed by another sample.

SMILES	Tg IFNy HTS
CCc1ccccc1NC(=O)Cn1c(=O)cc(-c2nc(C3CC3)no2)c2ccccc21	-39
O=C(O)COCCN1CCN([C@H](c2ccccc2)c2ccc(Cl)cc2)CC1	23
COc1cccc2c1OCC(C(=O)N1Cc3cnn(CCO)c3C1)C2 (centres undefined)	66
O=C1NCCN(Cc2ccccc2)C12CCN(S(=O)(=O)c1ccc(F)cc1)CC2	-10
Oc1ccc(COCc2ccccc2)c2cccnc12	-96*
COC[C@@H]1CCC[C@@]12CN(C(=O)N1CCCC1)CCO2	-18
COc1ccc(CNC(=O)C2CCCN(c3cc(C)nc4ncnn34)C2)cc1 (centres undefined)	-7
CCc1cc(-c2ccc(OC)cc2C)ccc1NC(C)=O	31
Cc1cccc(/C=N/Nc2cc(N3CCOCC3)nc(OCCc3ccccn3)n2)c1	-74*
CC(C)(C)c1ccc(-c2noc(CSc3ccccn3)n2)cc1	178
Cc1cccnc1CC(C)Nc1cc(N2CCOCC2)nc(N)n1 (centres undefined)	6
CC(C)[C@H]1c2ccc(F)cc2CC[C@@]1(CCN(C)CCCc1nc2ccccc2[nH]1)OC(=O)C1CC1	-86*
COc1cccc(-c2nc3c(s2)CN(S(=O)(=O)c2ccc(C)c(C)c2)CC3)c1	-104*
COc1ccc(-c2nc(C)c(CCNS(=O)(=O)c3ccc(C)cc3)s2)cc1OC	i
COc1ccc(Nc2cc(C)nc3ccc(C)cc23)cc1	-97*
Cc1noc(C)c1CN1CCC2(CC(=O)N(c3ccc(F)cc3)C2)C1 (centres undefined)	7
O=C(Nc1ccccc1C(=O)NCc1cccnc1)c1cc2ccccc2o1	-35
CN(C)CC1COC2(COCCN(C(=O)N(C)C)C2)C1 (centres undefined)	-1
Cc1ccc(S(=O)(=O)N2CC(C(=O)Nc3cccc(F)c3)C3(CCOCC3)C2)cc1 (centres undefined)	-75*
COC(=O)c1c(NCCc2c[nH]c3ccccc23)c2cc(Cl)ccc2[nH]c1=O	-115*
O=C(O)Cn1cnc2ccccc2c1=O	0
Cc1ccc2c(c1)cc(S(=O)(=O)c1ccccc1)c(=O)n2CC(=O)N1CCCCC1	-10
COc1ccc(C2Sc3ccccc3N=C3c4ccccc4CCC32)cc1 (centres undefined)	-65
Cc1cc(C)nc(Nc2ccccc2C(=O)O)n1	-8
Cc1ccc(C(=O)N2CCC3(CC2)Nc2cc(F)ccc2-n2cccc23)cc1C	45
SMILES	Tg IFNy HTS
CCc1csc(CNC2CCN(CC(C)C)CC2)n1	0
Cc1noc(C)c1NC(=O)N(C)C[C@H]1Oc2cc(C#CCN(C)C)ccc2S(=O)(=O)N([C@H](C)CO)C[C@@H]1C	50
Cc1nc2ccccn2c1-c1csc(NC(=O)c2ccc(Br)cc2)n1	-78*
COc1ccc(CC(=O)N2CC[C@H]3CN(Cc4cccnc4)S(=O)(=O)[C@@H]3CC2)cc1	-1
CCN1c2cc(C)ccc2-n2cccc2C12CCN(C(=O)NCc1ccc(C)cc1)CC2	-62
COc1ccc(C(CC(=O)O)NC(=O)c2ccc(F)cc2)cc1OC (centres undefined)	-16
CC(C)S(=O)(=O)c1cscc1NC(=O)Nc1ccccc1	-1
CC(C)Nc1nc2c(cc1C(=O)N1CCCC1)CCN(c1ncccn1)CC2	88
Cc1nc(CN2CCN(C(=O)c3cccc(-n4cccn4)c3)CC2)cs1	5
C[C@H]1[C@H](C)CC[C@]2(C(=O)O)CC[C@]3(C)C(=CC[C@@H]4[C@@]5(C)CC[C@H](O)C(C)(C)[C@@H]5CC[C@]43C)[C@H]12	-79*
O=S(=O)(c1cccc(Cl)c1)N1CCc2nc(-c3ccccc3)sc2C1	1
COc1cccc(OCCN2CCN(c3ncnc4c3CCNC4)CC2)c1	-53
COc1ccc(Cl)cc1C(=O)Nc1ccc2c(c1)CCC(=O)N2C	44
CCN(CC)S(=O)(=O)c1ccc2c(c1)cc(C(=O)NCCC(C)N1CCCC1)n2C (centres undefined)	-36
C#C[C@]1(O)CCC2C3CCC4=CC(=O)CCC4C3C(=C)CC21CC (some centres undefined)	0
COc1cc2c(cc1-c1nccn1Cc1cc(C(C)C)no1)CCC2	3
CCC(=O)N1CCCC(c2cnc(Nc3nccs3)cn2)C1 (centres undefined)	-29
COc1ccc(NC(=O)c2ccc(-c3ccc(-c4noc(C)n4)cc3C)cc2)cc1OCCN(C)C	-77*!
COc1ccccc1N1CCN(C(=O)c2cc3cccnc3n(Cc3ccccc3)c2=O)CC1	28
Cc1ccc(NS(=O)(=O)c2cc3c4c(c2)CCC(=O)N4CCC3)c(C)c1	7
O=C(NC1CC1)C1CN(Cc2ccc(-c3ccccn3)cc2)CCN1 (centres undefined)	-5
COc1ccc(-c2cc(F)c(OC)c(F)c2)cn1	-9
CC1CCN(C(=O)c2nc(-c3cccc(F)c3)n3c2CCCCC3)CC1	-59
CC(C)c1cc(C(C)C)c(S(=O)(=O)Nc2ccc(O)cc2)c(C(C)C)c1	-75*
COc1cc(C(=O)Nc2ccc(-c3nc(-c4ccc(C)cc4)co3)cc2)cc(OC)c1OC	16
SMILES	Tg IFNy HTS
CN1CCN(CC#N)C2(CCN(C(=O)c3cccn3C)C2)C1=O (centres undefined)	238
CCc1ccc(Nc2nc(C(=O)NCc3cccc(OC)c3)nc3ccccc23)cc1	-72*
COCCN1C(=O)N(C2Cc3ccccc3C2)C(=O)C12CCN(Cc1ccc3c(c1)CCO3)CC2	-28
COc1ccccc1CNC(=O)c1ccc(-c2nc(CN3CCN(c4ccccc4)CC3)c(C)o2)cc1	-109*
Cc1ccc(F)cc1NC(=O)c1nnn(Cc2nc(-c3ccc(OC(C)C)cc3)oc2C)c1C	150
Cc1c(CNC(=O)c2cc(COc3ccccc3F)[nH]n2)oc2ccccc12	-47
Cc1[nH]c2cccc(C(=O)N3CCOC(C)(C(=O)NC4CCCC4)C3)c2c1C (centres undefined)	19
CCc1ccccc1NS(=O)(=O)c1cc2c3c(c1)CCN3C(=O)CC2	-52
CC1(C)CC(c2nccn2CC2CCN(C3CCCC3)CC2)CCO1 (centres undefined)	9
C[C@@H]1CN([C@H](C)CO)C(=O)c2cccc(NC(=O)C3CCOCC3)c2O[C@@H]1CN(C)C(=O)Nc1cccc2ccccc12	-8
CCn1cc(CN2CCC(CNC(=O)c3cccc(O)c3)C2)c(C)n1 (centres undefined)	-16
O=C(COc1ccc(Cl)cc1)N1CCC2(CC1)Nc1ccccc1-n1cccc12	-8
Cc1cccn2cc(Cn3c(=O)n(CC4CC4)c4ccc(C(=O)O)cc43)nc12	2
COCC(=O)Nc1ccc(-c2nc(Cn3nc(C)c(C)c3C)c(C)o2)cc1	60
CN1C(=O)CCc2cc(NC(=O)C(F)(F)F)ccc21	6
COc1ccc(C2NC(C(=O)O)Cc3c2[nH]c2ccccc32)cc1CN1CCN(c2ccc(F)cc2)CC1 (centres undefined)	2
COc1ccc(C2CC(=O)Nc3c2c(-c2ccccc2)nn3C)cn1 (centres undefined)	11
CCn1c(-c2cc(NC(=O)c3ccncc3)n[nH]2)cc2c(OC)cccc21	-103*
Cc1cc(C)n(-c2ccc(NCc3ccc(N4CCOCC4)cc3C)cc2)n1	19
Cn1cc(N2CC3(CCN(S(C)(=O)=O)C3)CC2=O)cn1 (centres undefined)	12
Cc1occc1C(=O)N1CC[C@H]2CN(S(C)(=O)=O)CCO[C@@H]2C1	-5
CCOc1ncccc1C(=O)N1CCC[C@H]2CN(C(=O)CCCN3CCCC3=O)C[C@H]21	-8
C=CCN(Cc1ccccc1C)C(=O)CCc1ccccc1O	-19
CN(C)c1cc(C(=O)Nc2ccccc2OCC2CCCCO2)ccn1 (centres undefined)	-8
COc1cc(C(=O)O)ccc1NC(=O)[C@@H]1N[C@@H](CC(C)(C)C)[C@](C#N)(c2ccc(Cl)cc2F)[C@H]1c1cccc(Cl)c1F	-80*
CCOc1ccc2nc(-c3c(-c4ccccc4)ncn3CCN)ccc2c1	14
Nc1c(NCc2ccccc2)c(=O)c1=O	28
Cc1ccoc1C(=O)N(Cc1ccsc1)CC1CCCO1 (centres undefined)	-10
COc1cc2c(cc1OC(C)C)[C@H](c1ccc(Cl)cc1)N(c1ccc(N(C)CC3CCC(N4CCN(C)C(=O)C4)CC3)cc1)C(=O)C2 (some centres undefined)	-79*
